Data as given in the supplement of paper PMC6411743.
± gives the standard deviation of the averaged measurements. About 6,200 targets were measured; listed, in parts, are those with the largest changes and a random draw of the rest.

Compound: Nc1ncnc2c1ncn2[C@@H]1O[C@H](COP(=O)(O)OP(=O)(O)NP(=O)(O)O)[C@@H](O)[C@H]1O [adenylyl imidodiphosphate]
Assay: NP40-soluble protein abundance relative to vehicle (solubility fold change) (ratio); higher = more soluble protein in presence of AMP-PNP
In short: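 Jurkat crude lysate (Dounce-homogenised) was treated with eight concentrations from 0.1 to 10 mM for 10 min at room temperature, then 3 min at 37 °C. It was solubilised with 0.8% NP40 and benzonase (60 min, 4 °C) and ultracentrifuged, and the supernatant was TMT-labelled for LC-MS/MS. Intensities were vsn-normalised, and the value is the fold change against the NP40-processed vehicle per replicate, from three independent experiments.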

Chain of UniProt Q15262 (Q15262 whole entry, one chain of several): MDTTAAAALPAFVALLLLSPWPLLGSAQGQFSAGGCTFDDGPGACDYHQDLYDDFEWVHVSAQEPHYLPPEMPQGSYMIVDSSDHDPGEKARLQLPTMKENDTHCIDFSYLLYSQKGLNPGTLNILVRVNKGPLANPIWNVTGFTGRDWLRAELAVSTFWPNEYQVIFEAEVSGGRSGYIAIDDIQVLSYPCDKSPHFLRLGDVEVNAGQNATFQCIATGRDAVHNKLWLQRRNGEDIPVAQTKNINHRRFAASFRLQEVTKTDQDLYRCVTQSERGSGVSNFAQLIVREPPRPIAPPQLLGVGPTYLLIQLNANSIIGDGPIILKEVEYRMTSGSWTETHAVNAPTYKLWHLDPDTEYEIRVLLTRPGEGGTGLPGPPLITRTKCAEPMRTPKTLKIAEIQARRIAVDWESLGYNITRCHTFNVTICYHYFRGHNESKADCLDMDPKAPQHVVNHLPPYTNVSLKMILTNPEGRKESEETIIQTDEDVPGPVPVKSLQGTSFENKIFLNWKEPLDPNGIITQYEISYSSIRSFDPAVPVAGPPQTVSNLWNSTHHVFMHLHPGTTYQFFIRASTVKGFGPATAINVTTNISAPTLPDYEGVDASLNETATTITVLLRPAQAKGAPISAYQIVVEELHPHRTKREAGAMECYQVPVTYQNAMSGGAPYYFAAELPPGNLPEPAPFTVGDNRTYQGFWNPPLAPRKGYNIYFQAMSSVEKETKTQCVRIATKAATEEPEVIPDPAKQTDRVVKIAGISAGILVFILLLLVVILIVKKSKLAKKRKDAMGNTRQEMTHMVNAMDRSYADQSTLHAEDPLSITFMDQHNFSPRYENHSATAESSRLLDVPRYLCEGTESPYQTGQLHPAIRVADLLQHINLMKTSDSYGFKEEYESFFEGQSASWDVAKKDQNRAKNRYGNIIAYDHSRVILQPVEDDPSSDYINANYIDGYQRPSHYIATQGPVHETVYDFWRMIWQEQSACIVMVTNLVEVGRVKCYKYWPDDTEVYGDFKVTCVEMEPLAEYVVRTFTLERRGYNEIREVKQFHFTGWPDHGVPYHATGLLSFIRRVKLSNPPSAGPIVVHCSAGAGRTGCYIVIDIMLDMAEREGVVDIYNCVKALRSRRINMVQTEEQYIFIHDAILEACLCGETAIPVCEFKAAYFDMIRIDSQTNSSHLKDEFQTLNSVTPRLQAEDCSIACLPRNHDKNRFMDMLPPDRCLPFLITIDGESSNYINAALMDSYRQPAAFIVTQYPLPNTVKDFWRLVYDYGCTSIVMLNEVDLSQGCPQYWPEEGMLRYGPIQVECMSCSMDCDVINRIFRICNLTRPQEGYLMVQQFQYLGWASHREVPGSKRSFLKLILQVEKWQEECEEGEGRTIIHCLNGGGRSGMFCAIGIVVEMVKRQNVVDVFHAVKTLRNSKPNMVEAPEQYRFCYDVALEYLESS
Chain of UniProt P48444 (P48444 whole entry, one chain of several): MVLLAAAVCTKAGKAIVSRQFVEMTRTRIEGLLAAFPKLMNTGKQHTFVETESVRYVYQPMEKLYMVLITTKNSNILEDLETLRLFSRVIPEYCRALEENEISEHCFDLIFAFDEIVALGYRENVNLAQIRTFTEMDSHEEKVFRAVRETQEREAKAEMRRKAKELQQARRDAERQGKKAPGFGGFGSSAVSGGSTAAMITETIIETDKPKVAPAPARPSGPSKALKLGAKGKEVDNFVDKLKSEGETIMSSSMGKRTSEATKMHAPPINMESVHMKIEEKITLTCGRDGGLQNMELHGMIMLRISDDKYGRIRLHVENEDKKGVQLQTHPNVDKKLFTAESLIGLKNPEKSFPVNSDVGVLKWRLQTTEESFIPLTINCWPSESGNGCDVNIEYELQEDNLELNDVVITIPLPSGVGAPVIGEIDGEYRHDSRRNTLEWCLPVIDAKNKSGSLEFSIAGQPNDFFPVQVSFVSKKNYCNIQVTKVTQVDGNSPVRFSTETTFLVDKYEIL
Chain of UniProt Q96K37 (Q96K37 whole entry, one chain of several): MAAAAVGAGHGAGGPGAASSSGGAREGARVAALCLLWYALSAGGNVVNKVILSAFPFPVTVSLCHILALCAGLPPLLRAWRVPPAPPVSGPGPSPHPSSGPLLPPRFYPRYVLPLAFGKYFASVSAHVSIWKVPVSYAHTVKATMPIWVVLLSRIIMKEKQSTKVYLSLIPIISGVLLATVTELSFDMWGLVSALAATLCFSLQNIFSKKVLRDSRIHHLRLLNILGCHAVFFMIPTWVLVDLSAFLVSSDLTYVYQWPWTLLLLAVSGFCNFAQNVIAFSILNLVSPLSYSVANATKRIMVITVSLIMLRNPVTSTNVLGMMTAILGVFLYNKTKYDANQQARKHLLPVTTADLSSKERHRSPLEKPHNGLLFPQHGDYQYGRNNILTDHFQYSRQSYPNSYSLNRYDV
Chain of UniProt P36873 (P36873 whole entry, looked up, one chain of several): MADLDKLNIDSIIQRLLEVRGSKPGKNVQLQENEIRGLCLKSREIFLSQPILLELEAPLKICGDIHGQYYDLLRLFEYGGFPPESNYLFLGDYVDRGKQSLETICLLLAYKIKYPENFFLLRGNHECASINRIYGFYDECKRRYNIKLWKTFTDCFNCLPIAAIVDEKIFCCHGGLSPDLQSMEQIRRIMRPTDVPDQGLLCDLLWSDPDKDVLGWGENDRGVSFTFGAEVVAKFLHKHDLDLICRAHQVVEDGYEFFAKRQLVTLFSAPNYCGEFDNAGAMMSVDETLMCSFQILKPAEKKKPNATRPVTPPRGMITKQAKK
Chain of UniProt Q96FZ2 (Q96FZ2 whole entry, one chain of several): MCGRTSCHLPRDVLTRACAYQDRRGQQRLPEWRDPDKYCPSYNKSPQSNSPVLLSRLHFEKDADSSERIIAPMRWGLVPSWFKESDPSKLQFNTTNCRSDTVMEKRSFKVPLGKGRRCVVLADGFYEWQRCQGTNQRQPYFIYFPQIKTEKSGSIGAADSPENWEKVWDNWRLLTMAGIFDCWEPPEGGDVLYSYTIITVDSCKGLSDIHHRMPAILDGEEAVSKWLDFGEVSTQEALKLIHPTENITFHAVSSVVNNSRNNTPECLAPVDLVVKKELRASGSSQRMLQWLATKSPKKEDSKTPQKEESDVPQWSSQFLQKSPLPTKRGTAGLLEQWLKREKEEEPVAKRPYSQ
Chain of UniProt P49585 (P49585 whole entry, one chain of several): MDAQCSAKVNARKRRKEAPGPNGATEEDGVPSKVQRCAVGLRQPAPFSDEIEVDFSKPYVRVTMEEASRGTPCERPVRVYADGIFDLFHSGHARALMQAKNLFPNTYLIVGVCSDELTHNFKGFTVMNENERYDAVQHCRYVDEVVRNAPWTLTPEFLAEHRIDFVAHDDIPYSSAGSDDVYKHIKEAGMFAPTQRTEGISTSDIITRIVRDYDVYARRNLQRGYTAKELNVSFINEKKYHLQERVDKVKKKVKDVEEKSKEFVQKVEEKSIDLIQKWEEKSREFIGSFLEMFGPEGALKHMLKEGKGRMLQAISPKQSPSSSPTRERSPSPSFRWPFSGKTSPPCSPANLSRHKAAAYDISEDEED
Chain of UniProt O43169 (O43169 whole entry, one chain of several): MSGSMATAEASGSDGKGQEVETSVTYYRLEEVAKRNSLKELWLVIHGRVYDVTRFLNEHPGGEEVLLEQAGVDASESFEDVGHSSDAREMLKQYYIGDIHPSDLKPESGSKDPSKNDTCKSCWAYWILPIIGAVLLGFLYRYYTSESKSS
Chain of UniProt O14734 (O14734 whole entry, one chain of several): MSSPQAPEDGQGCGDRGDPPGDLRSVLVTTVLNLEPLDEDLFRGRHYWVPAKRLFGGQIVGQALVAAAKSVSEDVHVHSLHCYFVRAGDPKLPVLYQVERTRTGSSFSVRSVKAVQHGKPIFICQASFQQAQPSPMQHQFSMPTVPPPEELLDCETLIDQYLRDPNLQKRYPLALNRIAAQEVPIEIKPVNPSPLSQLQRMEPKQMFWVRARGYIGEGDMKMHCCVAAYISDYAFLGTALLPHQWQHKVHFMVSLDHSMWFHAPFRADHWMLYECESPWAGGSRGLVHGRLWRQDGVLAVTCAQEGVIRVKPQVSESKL
Chain of UniProt P34949 (P34949 whole entry, one chain of several): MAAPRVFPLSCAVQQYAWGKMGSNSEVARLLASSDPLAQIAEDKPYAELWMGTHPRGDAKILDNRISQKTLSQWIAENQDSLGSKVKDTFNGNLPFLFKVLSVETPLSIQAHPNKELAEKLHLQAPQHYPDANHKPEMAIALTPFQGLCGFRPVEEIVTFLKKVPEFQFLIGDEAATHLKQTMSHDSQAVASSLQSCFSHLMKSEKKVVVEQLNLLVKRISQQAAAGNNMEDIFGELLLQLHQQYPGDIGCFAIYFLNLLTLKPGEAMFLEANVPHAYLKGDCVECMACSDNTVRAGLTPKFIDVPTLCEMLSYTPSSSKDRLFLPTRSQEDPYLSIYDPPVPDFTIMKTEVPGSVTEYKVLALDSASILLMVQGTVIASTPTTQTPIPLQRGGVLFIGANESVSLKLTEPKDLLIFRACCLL

Target	NP40-soluble protein abundance (concentration: 1mM)	NP40-soluble protein abundance (concentration: 2mM)	NP40-soluble protein abundance (concentration: 4mM)	NP40-soluble protein abundance (concentration: 6mM)	NP40-soluble protein abundance (concentration: 8mM)	NP40-soluble protein abundance (concentration: 10mM)
H3BPB8|P34949 (UniProt P34949)	1.029 ± 0.0072	1.01 ± 0.039	1.02 ± 0.027	0.976 ± 0.029	1.01 ± 0.042	0.988 ± 0.048
J3KNF8|O43169 (UniProt O43169)	1.15 ± 0.069	1.34 ± 0.33	1.1 ± 0.049	1.08 ± 0.047	1.03 ± 0.08	1.05 ± 0.054
E7EMP6|Q96FZ2 (UniProt Q96FZ2)	1.06 ± 0.015	1.01 ± 0.032	1.04 ± 0.021	0.9875 ± 0.0043	1.01 ± 0.016	1 ± 0.033
H7C1I0|Q96K37|Q96K37-2 (UniProt Q96K37)	1.02 ± 0.041	1.03 ± 0.017	1.02 ± 0.022	1.02 ± 0.039	1.05 ± 0.054	1.07 ± 0.056
F8W1A0|P36873 (UniProt P36873)	0.983 ± 0.022	0.928 ± 0.056	0.972 ± 0.014	0.985 ± 0.03	0.986 ± 0.021	0.9667 ± 0.0073
E9PDF6|O43795|O43795-2 (UniProt O43795)	2.06 ± 0.29	2.04 ± 0.2	2.31 ± 0.29	2.37 ± 0.28	2.45 ± 0.32	2.39 ± 0.27
H7C5A7|O14734 (UniProt O14734)	0.962 ± 0.017	0.932 ± 0.036	0.956 ± 0.013	0.984 ± 0.061	0.97 ± 0.015	0.961 ± 0.02
C9JEJ2|H7BZN1|P49585|C9J050 (UniProt P49585)	1.01 ± 0.028	1.02 ± 0.022	1.02 ± 0.015	0.993 ± 0.027	1 ± 0.02	0.996 ± 0.01
E9PB61|Q86V81 (UniProt Q86V81)	0.969 ± 0.032	1.08 ± 0.042	1.09 ± 0.027	1.27 ± 0.081	1.41 ± 0.14	1.6 ± 0.28
B0YIW6|P48444 (UniProt P48444)	0.98 ± 0.015	0.931 ± 0.045	0.949 ± 0.01	0.9391 ± 0.0089	0.9554 ± 0.0037	0.921 ± 0.017
ZC3H11A (UniProt O75152)	0.86 ± 0.11	0.883 ± 0.1	0.853 ± 0.13	0.936 ± 0.094	0.933 ± 0.098	1.03 ± 0.098
E9PGC5|Q15262-2|Q15262-3|Q15262-4|Q5TG12|Q15262 (UniProt Q15262)	1.02 ± 0.011	1.04 ± 0.053	1.02 ± 0.028	1.01 ± 0.015	0.997 ± 0.011	1.01 ± 0.019
